Measured values from ChEMBL document CHEMBL4513146, “CO-ADD screening of Karazin Kharkiv National University (Ukraine) compounds”.
Measured potencies and affinities stand elsewhere.

Experiments:
[1] = test system: Klebsiella pneumoniae; conditions: Concentration 32 ug.mL-1;; ASSAY_TEST Inhibition of Bacterial Growth; detection method Absorption (OD600); MEDIA CAMHB; plate type 384well; NBS; CORNING #3640; time 18 hr
[2] = test system: Candida albicans; conditions: Concentration 32 ug.mL-1; ASSAY_TEST Inhibition of Fungal Growth; detection method Absorption (OD530)
[3] = test system: Cryptococcus neoformans; conditions: Concentration 32 ug.mL-1; ASSAY_TEST Inhibition of Fungal Growth; detection method Resazurin; Absorption (OD600-OD570); plate type 384well; NBS; CORNING #3640

| Structure (SMILES) | Inhibition [1] | Inhibition [2] | Inhibition [3] |
| --- | --- | --- | --- |
| CCOc1ccc(-n2ccn3c(SCC(=O)c4ccc(C)cc4C)nnc3c2=O)cc1 | 5.02% | 2.76% | -5.48% |
| Cc1ccc(Cl)cc1NC(=O)Cn1nc2c3c4c(sc3ncn2c1=O)CCCCC4 | 13.99% | 1.16% | -31.5% |
| COc1cccc(-n2ccn3c(SCc4cccc(Cl)c4)nnc3c2=O)c1 | 8.66% | 0.25% | -7.39% |
| Cc1ccc(-c2cc3c4nn(CC(=O)N5CCN(c6ccc(F)cc6)CC5)c(=O)n4ccn3n2)cc1C | 7.51% | 1.65% | -26.79% |
| Cc1nnc2c(=O)n(CC(=O)Nc3ccc(Br)cc3)c3ccccc3n12 | 3.12% | 2.53% | -1.52% |
| CSc1cccc(NC(=O)Cn2nc3c(Oc4cc(C)cc(C)c4)nccn3c2=O)c1 | 7.88% | 2.48% | -9.76% |
| CC(=O)c1ccc(NC(=O)Cn2nc3ccc(Sc4ccccc4)nn3c2=O)cc1 | -6.33% | 15.65% | -7.51% |
| Cc1ccc(CN(c2ccc(C(C)C)cc2)S(=O)(=O)c2cccn3cnnc23)cc1 | 23.96% | 3.57% | -16.89% |
| CC(C)Cn1c(=O)c2sccc2n2c(=O)n(CC(N)=O)nc12 | -1.97% | -1.59% | -19.03% |
| COc1cccc(Sc2nc3ccccc3n3c(=O)n(CC(=O)Nc4ccc(C)cc4)nc23)c1 | 9.1% | 4.31% | -30.42% |
| O=S(=O)(c1ccc2nncn2c1)N(Cc1cccc(F)c1)c1ccc(F)c(F)c1 | 13.11% | 5.52% | -5.3% |
| CCOC(=O)C1CCN(c2nc3ccccc3n3c(=O)n(CC(=O)Nc4ccccc4F)nc23)CC1 | 4.78% | 13.18% | -20.01% |
| O=C(CSc1nnc2c(=O)n(Cc3ccc(F)cc3)ccn12)NCC1CCCO1 (stereo not given) | 11.7% | 1.72% | -16.29% |
| COc1ccc(-c2cc3c4nnc(CCC(=O)NCCc5ccccc5)n4ccn3n2)cc1 | 3.81% | 3.45% | -16.37% |
| COc1ccccc1-n1ccn2c(SCC(=O)Nc3ccc4c(c3)OCCO4)nnc2c1=O | 16.4% | 6.52% | -7.16% |
| Cc1ccc(NC(=O)Cn2nc3ccc(SC4CCCCC4)nn3c2=O)c(Cl)c1 | 12.19% | 5.14% | -13.64% |
| CCCCc1ccc(NC(=O)CSc2nc3ccccc3n3c(CC)nnc23)cc1 | 13.43% | 1.28% | -16.72% |
| CCOc1ccc(-n2ccn3c(SCC(=O)c4cc(C)c(C)cc4C)nnc3c2=O)cc1 | 2.47% | 2.99% | -7.59% |
| CCOc1ccc(-c2nc(CSc3nc4ccccc4n4c(C(C)C)nnc34)c(C)o2)cc1 | 2.25% | -0.51% | -14.56% |
| CCOC(=O)c1ccc(NC(=O)Cn2nc3c4sc(N5CCCC5)nc4ncn3c2=O)cc1 | -7.55% | 32.94% | -7.69% |

| Structure (SMILES) | Inhibition [1] | Inhibition [2] | Inhibition [3] |
| --- | --- | --- | --- |
| O=c1c2nnc(-c3ccc([N+](=O)[O-])cc3)n2ccn1-c1ccc(F)c(F)c1 | 12.52% | 2.2% | -9.46% |
| COc1cccc(C(=O)CSc2nnc3c(=O)n(-c4ccc(F)cc4)ccn23)c1 | 7.79% | 2.89% | -4.94% |
| CC(C)CCn1c(=O)c2sccc2n2c(=O)n(CC(=O)N(C)c3ccccc3)nc12 | 0.74% | -2.64% | -16.67% |
| Cn1c(=O)c2ccc(C(=O)NC3CCCC3)cc2n2c(SCC(=O)Nc3cc(F)ccc3F)nnc12 | 7.15% | 0.81% | -19.18% |
| CN(C(=O)Cn1nc2nc(Nc3ccc(F)cc3)ccn2c1=O)c1ccccc1 | 8.25% | 3.9% | -4.67% |
| CCCCn1c(=O)c2sccc2n2c(CCC(=O)Nc3ccc(OC(F)(F)F)cc3)nnc12 | 7.36% | -0.1% | -18.58% |
| Cc1ccc(Oc2nccn3c(=O)n(CC(=O)Nc4ccc(Cl)cc4F)nc23)cc1 | 8.24% | 4.29% | -15% |
| COc1ccc(NC(=O)Cn2nc3c4cc(-c5ccc(F)cc5)nn4ccn3c2=O)c(OC)c1 | 14.79% | 2.08% | -15.48% |
| COc1ccc(NC(=O)Cn2c(=O)c3nnc(C)n3c3ccccc32)cc1Cl | 11.31% | 0.53% | -20.99% |
| CCOc1ccc(-n2ccn3c(SCC(=O)Nc4ccc(CC)cc4)nnc3c2=O)cc1 | 16.87% | 2.31% | -18.11% |
| Cc1cccc(C)c1NC(=O)Cn1nc2c(SC3CCCCC3)nccn2c1=O | 8.3% | 20.03% | -18.68% |
| COc1cccc(N(Cc2ccc(F)cc2)S(=O)(=O)c2ccc3nncn3c2)c1 | -3.46% | 1.11% | -15.36% |
| COc1ccccc1Cn1c(=O)c2sccc2n2c(=O)n(CC(=O)c3ccc(C)cc3C)nc12 | 4.01% | 8% | -26.25% |
| COc1ccc(-c2cc3c4nn(CC(=O)Nc5ccc(OC)c(Cl)c5)c(=O)n4ccn3n2)cc1 | -0.45% | 32.01% | -18.43% |
| CSc1ccc(CNC(=O)Cn2nc3c(N4CCOCC4)nccn3c2=O)cc1 | 9.81% | 3.79% | -7.62% |
| COc1ccc(N2CCN(C(=O)Cn3nc4c(Oc5cccc(C)c5C)nccn4c3=O)CC2)cc1 | 15.7% | -0.29% | -13.03% |
| COc1cccc(-n2ccn3c(SCC(=O)N4CCN(c5ccc(F)cc5)CC4)nnc3c2=O)c1 | 8.66% | 0.06% | -10.47% |
| COCCCNC(=O)CSc1nnc2c(=O)n(Cc3ccccc3)ccn12 | 17% | 2.41% | -23.49% |
| Cc1nnc2ccc(S(=O)(=O)N(Cc3cc(F)cc(F)c3)c3ccc(F)cc3)cn12 | 7.75% | 0.47% | -6.16% |
| COC(=O)c1ccc(NC(=O)Cn2c(=O)c3nnc(C(C)C)n3c3ccccc32)cc1 | 11.69% | -0.03% | -26.77% |

| Structure (SMILES) | Inhibition [1] | Inhibition [2] | Inhibition [3] |
| --- | --- | --- | --- |
| Cc1nnc2c(=O)n(CC(=O)Nc3ccc(Cl)cc3F)c3ccccc3n12 | 7.95% | 0.4% | -18.26% |
| Cc1ccccc1Oc1nccn2c(=O)n(CC(=O)Nc3ccc(F)cc3F)nc12 | 11.95% | -0.38% | -8.47% |
| O=c1c2nn(Cc3cccc([N+](=O)[O-])c3)c(=O)n2ccn1-c1ccccc1 | 9.21% | 0.04% | -10.2% |
| COc1ccc(-c2cc3c4nn(CC(=O)Nc5ccc(OC)c(OC)c5)c(=O)n4ccn3n2)cc1 | 11.9% | -0.77% | -19.32% |
| O=C(CSc1nc2ccccc2n2cnnc12)N1CCN(c2ccc(F)cc2)CC1 | 8.82% | 1.33% | 6.24% |
| Cc1cc(C)c(NC(=O)Cn2nc3ccc(SC4CCCCC4)nn3c2=O)c(C)c1 | 7.83% | 19.78% | -14.71% |
| CCCCN(CC)c1ccc2nnc(CCc3nc(-c4ccc(Br)cc4)no3)n2n1 | 10.38% | 6.33% | -10.77% |
| Cc1ccc(-c2cc3c4nnc(CCC(=O)NCCCc5ccccc5)n4ccn3n2)cc1C | 12.56% | -0.09% | -29.9% |
| CCc1nnc2c(=O)n(CC(=O)Nc3cccc(C#N)c3)c3ccccc3n12 | 9.63% | 5.47% | -28.04% |
| Cc1ccc(-c2cc3c4nn(CC(=O)Nc5ccc6c(c5)OCO6)c(=O)n4ccn3n2)cc1 | 10% | 9.65% | -32.25% |
| CCc1nnc2ccc(S(=O)(=O)N(Cc3ccccc3F)c3ccc(OC)cc3)cn12 | 7.78% | 3.86% | -4.31% |
| Cc1cccc(C)c1NC(=O)Cn1nc2n(C)c(=O)c3c(c(-c4ccccc4)cn3C)n2c1=O | 10.1% | 0.83% | -9.16% |
| CC(C)Cn1c(=O)c2sccc2n2c(=O)n(Cc3ccc(N4CCCC4=O)cc3)nc12 | 9.72% | 1.08% | -27.68% |
| O=C(CSc1nnc2c(=O)n(-c3cccc(F)c3)ccn12)Nc1ccc(Br)cc1F | 15.26% | 5.02% | -13.45% |
| Cc1ccc(CNC(=O)CSc2nnc3c(=O)n(-c4ccccc4)ccn23)cc1 | 13.24% | 3.44% | -18.23% |
| COc1ccc(OC)c(NC(=O)Cn2nc3c(Sc4ccccc4)nc4ccccc4n3c2=O)c1 | 8.31% | 2.83% | -24.8% |
| Cn1c(=O)c2ccc(C(=O)NC3CCCCC3)cc2n2c(=O)n(Cc3cccc(C(F)(F)F)c3)nc12 | 16.04% | 1.42% | -24.7% |
| CCC(Sc1nnc2c(=O)n(-c3cccc(OC)c3)ccn12)C(=O)Nc1cc(C)ccc1C (stereo not given) | 11.08% | 1.67% | -10.57% |
| Cc1ccc(NC(=O)c2ccc3nnc(SCC(=O)Nc4ccc(F)cc4)n3c2)cc1 | 0.72% | 4.31% | -5.93% |
| CCCc1ccc(S(=O)(=O)Nc2ccc3nncn3n2)cc1 | 8.2% | 1.65% | -5.43% |
